{"source": "PubChem BioAssay AID624329", "about": "(National Center for Advancing Translational Sciences (NCATS), 2012)", "note": "Results filed as inconclusive are left out. Unmarked numbers belong to inactive results. The source made the active and inactive calls. Calls come from the whole dose curve; as a rule, active = well fitted curve in the direction sought with a large enough effect; inconclusive = small, poorly fitted or top-dose-only effect; inactive = flat fitted curve, though single readings scatter."}
{"test": "Quantitative high throughput screen for delayed death inhibitors of the malarial parasite plastid: Hit Validation with 3D7 at 48 hr using Flow Cytometry", "settings": "P. falciparum 3D7 growth, flow cytometry SYBR/MitoTracker; fraction of growth remaining: at 50 µM (top of the series)", "from_the_text": "The goal of this screen is to discover new antimalarial compounds that act by inhibiting the development of the apicoplast organelle in the malarial parasite Plasmodium falciparum. Some antibiotics, such as azithromycin and tetracycline, are known to interfere with the apicoplast translational machinery, and have a potent antimalarial effect. […] We developed a cell-based quantitative high throughput screen that leverages this \"delayed death\" phenotype to enrich for compounds that target the apicoplast. To detect small molecules that cause the delayed death phenotype, erythrocytes infected with firefly luciferase-expressing parasites were incubated with compounds for either one or two generations, corresponding to 48 and 96 hours, respectively. Growth inhibition was detected by a decrease in luciferase activity. Compounds that inhibited parasite growth in the second generation at least five-fold more potently than in the first generation were defined as delayed death inducing. These compounds were selected for confirmatory screening using a flow cytometry based assay. This hit validation assay used the 3D7 cell line and measured at 48 hours. NIH Molecular Libraries Probe Production Network [MLPCN] NIH Chemical Genomics Center [NCGC] MLPCN Grant: R21 NS059500 Assay Provider: David Fidock and Eric Ekland, Columbia University\nTest compounds were diluted in 20 microliters of complete media (RPMI 1640 with 0.5% w/v Albumax (GIBCO), 24 mM sodium bicarbonate (Sigma) and 10 ug/mL gentamycin (Gibco)) in clear 384-well plates (Greiner). All liquid handling was conducted using a Bio Tek Precision 2000 pipetting system. Twenty microliters of infected erythrocytes, 0.2% parasitemia (for 48 hour time points) or 0.1% parasitemia (for 96 hour time points) were added to the compound dilutions (1% hematocrit, final concentration; 40 microliters, total culture volume). The assay plates were incubated for 48 hours, or 96 hours, at 37 masculine C in a humidified chamber (Billups- Rothenberg, Del Mar, CA, USA), gassed with 5%CO2/5%O2/ 90%N2. After one generation (48 hours), 5 microliters of culture were harvested and transferred to a second 384 well plate for fluorescent staining. Samples were stained with 30 microliters of 2 x SYBR Green I (Invitrogen) and 150nM MitoTracker Deep Red (Invitrogen) diluted in 0.9% NaCl, 0.2% dextrose (Baxter) supplemented with 2.5% Fetal Calf Serum (Gibco) (saline/FCS). Mature erythrocytes lack nuclei and mitochondria, therefore only parasitized erythrocytes retain the SYBR Green I and MitoTracker Deep Red. After 30 minutes at 37 masculine C, the stained cells were diluted in an additional 60 microliters of saline/FCS. The samples were harvested directly from the 384 well plate using a Hypercyt High Capacity Flow Platform (Intellicyt) paired with a C6 Flow Cytometer (Accuri). The flow cytometry files were analyzed using FlowJo software (FlowJo)."}
{"smiles": "Cc1ccc(-n2c(-c3ccc(Cl)cc3)c[n+]3c2CCC3)cc1", "Potency": "4.64 µM (active)"}
{"smiles": "c1csc(CNc2ncnc3nc[nH]c23)c1", "fraction of growth remaining": 0.572}
{"smiles": "CO[C@@H]1[C@@H](OC2OC(C)C(OC3CC(C)(O)C(OC(=O)CC(C)C)C(C)O3)C(N(C)C)C2O)[C@@H](CC=O)C[C@@H](C)C(=O)/C=C\\C2O[C@H]2C[C@@H](C)OC(=O)C[C@H]1OC(C)=O", "note": "(stereo partly drawn)", "Potency": "2.95 µM (active)"}
{"smiles": "Cc1c(F)c(N2CCNC(C)C2)cc2c1c(=O)c(C(=O)O)cn2C1CC1", "note": "(stereo not drawn)", "Potency": "5.98 µM (active)"}
{"smiles": "CCCCN(CCCNC(=O)C1CCN(C(=O)c2cc3sccc3n2C)CC1)Cc1ccccc1", "Potency": "9.82 µM (active)"}
{"smiles": "CCCc1cc(=O)oc2cc(OC(C)C(=O)NCc3ccccn3)c(Cl)cc12", "note": "(stereo not drawn)", "Potency": "16.9 µM (active)"}
{"smiles": "CCCCOc1ccc(N2C(N)=NC(N)=NC23CCCCC3)cc1", "Potency": "22.2 µM (active)"}
{"smiles": "COc1ccc2c(ccc[n+]2CC(=O)c2ccccc2)c1", "Potency": "9.29 µM (active)"}
{"smiles": "CCCc1c(CC)c(=N)c2ccccc2n1C", "Potency": "6.48 µM (active)"}
{"smiles": "Cc1ccc(S(=O)(=O)Nc2ccc(C(=O)Nc3ccncc3)cc2)cc1", "Potency": "26.3 µM (active)"}
{"smiles": "CC(=O)NC[C@@H]1CN(c2ccc(N3CCOCC3)c(F)c2)C(=O)O1", "fraction of growth remaining": 0.835}
{"smiles": "CCCCN(CCCNC(=O)c1ccc(CS(=O)(=O)c2ccc(OC)cc2)o1)Cc1ccccc1", "fraction of growth remaining": "0.163 (active)"}
{"smiles": "O=C(CNC(=O)C1CCCCC1)OC(C(=O)c1ccccc1)c1ccccc1", "note": "(stereo not drawn)", "fraction of growth remaining": 0.652}
{"smiles": "CC1=Nc2cc(C(=O)N3CCCC3)ccc2Sc2ccc(C)cc21", "fraction of growth remaining": "0.151 (active)"}
{"smiles": "CCOc1ccc(S(=O)(=O)Nc2cc(S(=O)(=O)N(CC)CC)ccc2N2CCCC2)cc1", "Potency": "12.5 µM (active)"}
{"smiles": "Clc1ccc(-c2c[n+](Cc3ccc(Cl)cc3Cl)c3n2CCCCC3)cc1", "Potency": "5.64 µM (active)"}
{"smiles": "N#Cc1cccc(NC(=O)Cn2c3[n+](c4ccc(C(F)(F)F)cc42)CCCCC3)c1", "Potency": "19.9 µM (active)"}
{"smiles": "CCC(=O)OC1C(N(C)C)CC(C)O[C@H]1O[C@H]1[C@H](C)[C@@H](O[C@H]2CC(OC)[C@@H](O)C(C)O2)[C@H](C)C(=O)O[C@@H](CC)[C@](C)(O)[C@@H](O)[C@H](C)C(=O)[C@@H](C)C[C@]1(C)O", "note": "(stereo partly drawn)", "fraction of growth remaining": 0.768}
{"smiles": "COc1ccccc1N1CCN(CCC(=O)Nc2ccc(F)cc2)CC1", "Potency": "18.3 µM (active)"}
{"smiles": "O=C(NCc1cccnc1)c1ccc(NS(=O)(=O)c2ccccc2)cc1", "Potency": "30.9 µM (active)"}
{"smiles": "CCOC(=O)c1ccc2c(c1)n(CC)c(/C=C/N(C)c1ccccc1)[n+]2CC", "Potency": "1.52 µM (active)"}
{"smiles": "CCc1nc(SCC(=O)Nc2ccc(N(C)C)cc2)n[nH]1", "Potency": "0.4 µM (active)"}
{"smiles": "COc1cccc(CN2CCN(c3nc4nonc4nc3N3CCCCC3)CC2=O)c1", "Potency": "5.55 µM (active)"}
{"smiles": "COc1ccc(NC(=S)N2CCC(Cc3ccccc3)CC2)cc1OC", "Potency": "46.5 µM (active)"}
{"smiles": "Cc1ccc(CN2CCC(n3nccc3NC(=O)c3ccccc3C)CC2)o1", "fraction of growth remaining": "0.498 (active)"}
{"smiles": "CCOc1ccc(NC(=O)C[n+]2ccc(N(C)C)cc2)cc1", "Potency": "25.8 µM (active)"}
{"smiles": "COc1ccc2cc3cc(C(=O)Nc4ccc5c(c4)OCO5)oc3nc2c1", "Potency": "48.3 µM (active)"}
{"smiles": "O=C(CSc1ccc(-c2cccnc2)nn1)Nc1ccccc1C(F)(F)F", "Potency": "12.4 µM (active)"}
